Bioassay records from PubChem BioAssay.
Rows were chosen to be rich in hits. Some 3.8% of all compounds tested hit in one or more screens of this group.
PAFAH1B2 FP inh: blocks human PAF acetylhydrolase 1b catalytic subunit 2; P68402; inhibition, % at 3.39 µM; actives 1.2% (n = 340,000); AID 492953; recombinant PAFAH1B2, FP-rhodamine activity probe, fluorescence polarization;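 active means inhibition above the mean of all tested compounds plus 3 SD, cut at about 24% in these data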;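 further: 0% = enzyme with DMSO and 100% = wells lacking PAFAH1B2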
PAFAH1B3 FP inh: PAFAH1B3 (human) inhibition; Q15102; recombinant PAFAH1B3, FP-rhodamine probe, fluorescence polarization; inhibition, % at 3.39 µM; actives 0.28% (n = 340,000); AID 492972;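 active means inhibition above the screen-wide average of all tested compounds plus 3 SD, cut at about 25% in these data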;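 further: 0% = enzyme with DMSO only and 100% = wells lacking PAFAH1B3 protein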
PAFAH2 inh: PAFAH2 (human) inhibition; Q99487; actives 0.99% (n = 340,000); AID 492956; inhibition, % at 3.39 µM; recombinant PAFAH2, FP-rhodamine activity probe, fluorescence polarization;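 active means inhibition above the mean over all tested compounds plus 3 SD, cut at about 30% in these data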;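 further: inhibitors block probe labeling of enzyme so polarization drops; 0% = enzyme with DMSO and 100% = wells lacking PAFAH2 protein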
M18AAP inhibitor: blocks P. falciparum M18 aspartyl aminopeptidase. actives 1.2% (n = 290,000). AID 1822. inhibition, % at 7.35 µM. recombinant PfM18AAP, H-Glu-NHMec fluorogenic cleavage;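 active means inhibition above the campaign mean inhibition over all tested compounds plus 3 SD, cut at about 28% in these data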;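 further: 0% = plate median of test compound wells and 100% = 2 mM ZnCl2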
DSG3 Ab inh: blocks pemphigus antibody binding to human desmoglein-3 | binding (percent of control), % at 10 µM | DSG3-coupled beads, scFv-anti-DSG3-GFP binding, flow cytometry; hits give low values | AID 588358 | P32926 | actives 0.48% (n = 310,000);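 active means binding more than 3 SD below its plate's average and above zero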;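 further: hits lower antibody fragment binding to DSG3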
Target sequence (P32926 whole entry, looked up, the tested form may be a part): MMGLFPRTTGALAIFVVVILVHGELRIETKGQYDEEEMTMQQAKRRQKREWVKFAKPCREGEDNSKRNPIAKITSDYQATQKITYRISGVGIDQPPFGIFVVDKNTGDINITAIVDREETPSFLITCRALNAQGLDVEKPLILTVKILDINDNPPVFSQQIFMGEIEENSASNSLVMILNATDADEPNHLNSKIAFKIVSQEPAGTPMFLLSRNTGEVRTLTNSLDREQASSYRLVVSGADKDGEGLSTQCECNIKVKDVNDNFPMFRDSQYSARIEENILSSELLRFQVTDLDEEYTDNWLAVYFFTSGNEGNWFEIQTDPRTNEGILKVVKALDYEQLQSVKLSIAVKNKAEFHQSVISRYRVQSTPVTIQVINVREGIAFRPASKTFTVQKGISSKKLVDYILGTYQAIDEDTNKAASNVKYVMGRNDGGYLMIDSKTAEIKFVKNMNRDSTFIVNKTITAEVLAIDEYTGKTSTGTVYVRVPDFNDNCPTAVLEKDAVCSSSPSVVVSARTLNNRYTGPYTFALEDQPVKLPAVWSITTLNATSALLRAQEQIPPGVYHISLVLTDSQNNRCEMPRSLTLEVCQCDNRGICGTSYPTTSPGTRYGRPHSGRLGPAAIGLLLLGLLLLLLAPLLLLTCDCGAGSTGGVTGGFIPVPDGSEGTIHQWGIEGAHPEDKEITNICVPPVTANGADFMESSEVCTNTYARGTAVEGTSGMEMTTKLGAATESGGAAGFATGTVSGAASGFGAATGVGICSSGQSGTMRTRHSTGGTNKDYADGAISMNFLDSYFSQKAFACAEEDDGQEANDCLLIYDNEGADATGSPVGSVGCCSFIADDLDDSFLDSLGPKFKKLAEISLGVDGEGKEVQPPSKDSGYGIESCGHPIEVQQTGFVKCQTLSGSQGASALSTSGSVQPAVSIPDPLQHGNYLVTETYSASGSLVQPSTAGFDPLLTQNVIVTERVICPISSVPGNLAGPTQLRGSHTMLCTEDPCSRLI
pPAFAH inh: pPAFAH (human) enzyme inhibition; inhibition, % at 3.39 µM; recombinant pPAFAH, FP-rhodamine probe fluorescence polarization; actives 1.5% (n = 330,000);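 active means inhibition above the mean inhibition across the screen plus 3 SD, cut at about 25% in these data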;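 further: inhibitors block binding of the rhodamine activity-based probe so polarization drops; 0% = enzyme with DMSO and 100% = wells lacking pPAFAH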
Numbers without * were called inactive; . = not tested or not shown.

SMILES | PAFAH1B2 FP inh | PAFAH1B3 FP inh | PAFAH2 inh | M18AAP inhibitor | DSG3 Ab inh | pPAFAH inh
CCNC(=S)N=Nc1c(O)[nH]c2ccc([N+](=O)[O-])cc12 | 3.4 | 9.0 | 8.2 | 8.3 | 39.8* | 5.9
CC1Cn2c(nc(=O)c3c2NCN(CCc2ccccc2)C3)S1 (stereo unspecified) | -0.1 | 10.8 | -0.6 | 12.9 | 117.6 | 2.7
O=C(NCc1cccnc1)c1ccc(-c2ccc(Cl)cc2)o1 | 1.5 | 4.8 | 0.0 | -5.1 | 57.7* | 8.1
CC(CN1CCN(CCOCCO)CC1)CN1c2ccccc2Sc2ccc(Cl)cc21 (stereo unspecified) | . | . | . | . | 106.2 | .
Cc1ccc(N2C(N)=C(C#N)C(c3cccs3)C3=C2CC(C)(C)CC3=O)cc1 (stereo unspecified) | 0.9 | 1.2 | 7.4 | -3.3 | 106.0 | 2.0
CCN(CC)CCCn1c2c(c(SCC(=O)Nc3cccc4ccccc34)nc1=O)CCC2 | 33.9* | 35.7* | 32.1* | . | 107.3 | 2.5
CC1CC(C)CN(C(=O)CN2C(=O)NC(c3ccccc3)(c3ccccc3)C2=O)C1 (stereo unspecified) | 26.1* | 0.4 | -1.3 | . | 98.6 | 2.5
COCCCNC(=O)/C=C/c1ccc(Cl)cc1Cl | 6.6 | 4.3 | -7.8 | 0.4 | . | 6.4
COc1cc2c(cc1OC)C(C)N(C(=O)/C=C/c1cc(OC)c(OC)c(OC)c1)CC2 (stereo unspecified) | 1.1 | 5.3 | -2.1 | 8.7 | 82.0* | 2.2
COCCN=C1NN=C(c2ccc(NC(C)=O)cc2)CS1 | -3.1 | -0.8 | -6.2 | 28.4* | 98.1 | 0.9
O=C(COC(=O)c1ccc(F)cc1Cl)NC1CCCCCCC1 | 4.9 | 7.7 | 85.9* | . | 131.2 | 33.4*
CCc1ccc(N2CC(C)Cn3c2nc2c3c(=O)[nH]c(=O)n2C)cc1 (stereo unspecified) | 5.6 | 0.2 | 6.1 | -3.5 | 95.6 | 34.3*
CC(=O)c1ccccc1NC(=O)COC(=O)c1cc(C)oc1C | 4.5 | 4.3 | 13.8 | . | 103.1 | -2.3
CCN(CC)c1ccc(/C=C2/C(=O)c3ccc(C(=O)O)cc3C2=O)cc1 | -8.2 | -7.4 | 17.9 | 19.2 | . | 28.3*
Cc1[nH]n2c(=O)cc(-c3ccc([N+](=O)[O-])cc3)nc2c1-c1ccccc1 | 19.3 | 13.4 | 20.9 | -8.8 | 100.6 | 32.6*
O=C1C=C(Nc2cccc3cccnc23)c2ccccc2C1=O | 3.9 | 15.2 | 29.6 | 2.4 | 120.7 | 33.6*
O=C(NCc1ccccc1F)C1CC(=O)N(Cc2ccco2)C1 (stereo unspecified) | . | . | . | . | 113.8 | .
O=S(=O)(NC(CO)Cc1ccccc1)c1ccc(Br)cc1F (stereo unspecified) | 29.1* | 2.9 | 0.7 | . | 99.2 | .
CN(C)S(=O)(=O)n1cc(/C=C(\NC(=O)c2ccccc2Cl)C(=O)N2CCOCC2)c2ccccc21 | 3.7 | 6.4 | 3.4 | -2.7 | 96.5 | -1.6
COc1cccc(/C=N/NC(=S)NCCc2ccccc2)c1OC | -0.1 | 5.9 | 5.9 | -2.0 | 70.4* | .
Cc1ccc(CSc2n[nH]c(N)n2)cc1 | 5.7 | 4.4 | -1.0 | -2.6 | 112.9 | 0.6
CCOC(=O)c1[nH]c2cc(OC)c(OC)cc2c1NC(=O)c1ccc2c(c1)OCO2 | -3.8 | -0.9 | 2.0 | 2.8 | 16.6* | 3.6
Cc1sc2nc(SCC(=O)Nc3ccc(S(N)(=O)=O)cc3)[nH]c(=O)c2c1C | 3.1 | 6.9 | 14.8 | -3.8 | 101.5 | 11.7
CCOc1ncccc1C(=O)OCC(=O)Nc1c(C)cc(C)cc1C | 5.1 | 3.3 | 33.5* | 0.5 | 102.6 | 26.4*
COc1cc(C(=O)COC(=O)c2ccc3c(c2)OCCO3)cc(OC)c1OC | . | . | . | . | 99.4 | .
SMILES | PAFAH1B2 FP inh | PAFAH1B3 FP inh | PAFAH2 inh | M18AAP inhibitor | DSG3 Ab inh | pPAFAH inh
Clc1ccc(C[n+]2csc3ccccc32)cc1 | 6.6 | 0.6 | -6.0 | 37.6* | . | 3.0
Cc1nc2cc3nc(C)sc3cc2s1 | 0.2 | -2.7 | -0.1 | 29.4* | 109.3 | 1.4
O=C(O)c1cccc(S(=O)(=O)N(Cc2ccccc2)c2ccccc2Cl)c1 | 19.2 | 7.6 | 5.0 | 12.2 | 113.5 | .
CCCN1CCN(C(=S)Nc2ccc(S(N)(=O)=O)cc2)CC1 | -0.8 | -0.1 | -2.4 | 9.0 | 97.1 | 5.0
O=C(O)Cc1nc2nc3c(c(=O)n2[nH]1)CCCC3 | 1.1 | 1.1 | -3.1 | -11.1 | . | -2.9
COc1ccccc1NC(=O)COC(=O)c1ccc2c(c1)OCCO2 | 2.2 | -2.2 | 6.0 | . | 100.6 | 3.1
Cn1cccc1C(=O)OCC(=O)c1cc2ccccc2o1 | 1.2 | 1.5 | 18.1 | 3.7 | 99.7 | 22.9
CCOc1ncccc1C(=O)Nc1ccc2c(c1)OCO2 | 5.7 | 6.5 | 7.8 | 3.9 | 113.2 | 2.6
Cc1ccc(Cn2cnc3c(cnn3-c3ccc(F)cc3)c2=O)cc1 | 0.9 | 6.3 | 4.7 | 1.2 | 102.8 | 1.7
COc1ccc(S(=O)(=O)Nc2ccc3c(c2)C(=O)N([C@H](C)CO)C[C@H](C)[C@@H](CN(C)S(=O)(=O)c2ccc(F)cc2)O3)cc1 | 29.1* | 2.3 | 0.7 | . | 103.8 | 5.9
NC1=NC(=O)/C(=C\c2ccco2)S1 | 7.7 | 14.4 | 21.1 | 16.0 | 98.0 | 30.1*
